# Rab9 prom act = activators of Rab9 promoter; Huh7 Rab9 promoter-luciferase reporter, luminescence, 24 h; Potency, µM (highest dose often 9.22 µM), hits mostly activators; 320,000 tested, 2.8% active; AID 485297; note: nearly all actives have a fitted effect of over 60% in size
#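 Huh7 cells stably carrying Rab9 promoter–luciferase reporter, plated 1500 cells/well, compound added after 2 h and incubated 24 h at 37 °C; luciferase luminescence then read after 10 min with detection reagent.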
# FLuc counter = firefly luciferase modulation, counter-screen for miR-21 project. P08659. purified FLuc, Km substrates, luminescence inhibition. Potency, µM (top dose mostly 57.5 µM), most hits filed as inhibitors. 360,000 tested, 6.9% active; note: nearly all actives have a fitted effect of over 55% in size
# Target sequence (P08659 whole entry, looked up): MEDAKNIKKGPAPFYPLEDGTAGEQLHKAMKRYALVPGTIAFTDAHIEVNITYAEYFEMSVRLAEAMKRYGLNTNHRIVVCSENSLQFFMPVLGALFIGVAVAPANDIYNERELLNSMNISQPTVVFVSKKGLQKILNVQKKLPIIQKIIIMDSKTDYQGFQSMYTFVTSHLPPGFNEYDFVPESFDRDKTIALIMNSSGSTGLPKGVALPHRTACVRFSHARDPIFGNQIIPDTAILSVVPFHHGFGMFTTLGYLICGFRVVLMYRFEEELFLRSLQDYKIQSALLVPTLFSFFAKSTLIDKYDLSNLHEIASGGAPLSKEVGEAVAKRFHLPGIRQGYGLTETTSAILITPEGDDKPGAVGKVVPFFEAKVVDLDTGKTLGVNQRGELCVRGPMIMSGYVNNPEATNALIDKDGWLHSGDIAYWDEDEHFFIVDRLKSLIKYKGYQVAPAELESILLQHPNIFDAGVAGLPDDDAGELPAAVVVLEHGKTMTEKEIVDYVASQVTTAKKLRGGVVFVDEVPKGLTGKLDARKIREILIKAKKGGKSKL
#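 Purified P. pyralis luciferase, 10 nM final, with Km-level 10 uM D-luciferin and 10 uM ATP in 50 mM Tris acetate pH 7.5, 10 mM Mg acetate, 0.01% Tween-20, 0.05% BSA; 6-point qHTS titration about 60 µM downward; luminescence read.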
# ELG1 genotoxic = inducers of genotoxicity in HEK293T ELG1-luciferase cells. HEK293T ELG1-luciferase reporter, luminescence, 16 h. Potency, µM (series often up to 46 µM), most hits filed as activators. 330,000 tested, 1.3% active; note: nearly all actives have a fitted effect of over 60% in size
#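 Step 1: seed 2,000 HEK293T ELG1-luciferase cells per well. Step 2: add compound or DMSO, incubate 16 hr at 37 °C. Step 3: ONE-Glo, 30 min at room temperature, read luminescence.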
# NPC1 prom act = activates the NPC1 promoter; Huh7 NPC1 promoter luciferase reporter, 24 h; Potency, µM (doses to about 9.22 µM), hits mostly activators; 320,000 tested, 2.4% active; AID 485313; note: nearly all actives have a fitted effect of over 60% in size
#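 Huh7 cells stably carrying NPC1 promoter–luciferase, plated in Opti-MEM with 10% FBS for 2 h, were exposed to compound in DMSO for 24 h at 37 °C; luciferase reagent was added for 10 min and luminescence read.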
# SMN2 splice up = enhancers of SMN2 splice variant expression | 210,000 tested, 2.8% active | HEK293 SMN2-luciferase splicing reporter, luminescence, 30-36 h | Potency, µM (highest dose often 46.1 µM), hits mostly activators; note: nearly all actives have a fitted effect of over 55% in size
#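 qHTS luciferase splicing reporter: luminescence rises when SMN2 exon 7 is included in transfected HEK293 cells. Compound exposure lasted 30-36 h at 37C, with 4.5 mM final sodium butyrate as control, followed by a ONE-Glo read.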
# Numbers stand for hits; – = inactive; ? = inconclusive; · = no result given; [ ] = remark or other dose. This is a sample that favours compounds with a hit; in the whole collection about 7.5% have one here. Calls come from the whole dose curve; as a rule, active = well fitted curve in the direction sought with a large enough effect; inconclusive = small, poorly fitted or top-dose-only effect, or another doubt; inactive = no such curve, though single readings can be large; an effect the other way counts as inactive or inconclusive.
SMILES,Rab9 prom act,FLuc counter,ELG1 genotoxic,NPC1 prom act,SMN2 splice up
O=c1cc(-c2ccccc2)[nH]n1-c1ccc([N+](=O)[O-])cc1,?,15µM,–,–,–
CC(Sc1nnc(NCc2ccccc2)s1)C(=O)Nc1ccc2c(c1)C(=O)c1ccccc1C2=O (centres undefined),?,?,–,?,1.26µM
O=C(NC1CCCCC1)c1cc2nc3c(c(C(F)(F)F)n2n1)CCCC3,3.5µM,24µM,?,?,35µM
Cc1ccc2nc(N(CCCN(C)C)C(=O)c3ccc(S(=O)(=O)N4CCOCC4)cc3)sc2c1,–,–,–,–,·
COc1ccccc1C(=O)Nc1nnc(-c2ccc3c(c2)CCCC3)o1,–,?,–,–,–
COc1nc(Nc2ccc(OC)c(Cl)c2)nc(OC)n1,–,–,–,–,–
COc1cc(CNc2nc3ccccc3s2)cc(OC)c1OC,–,–,–,–,·
Oc1ccc2ccccc2c1/C=N/Nc1ccccc1,–,6µM,?,–,?
CCOC(=O)Cc1csc(NC(=O)COc2ccc(OC)cc2)n1,–,19µM,–,–,–
CCc1ccc(NC(=O)CN2CCN(C3CCCCC3)C(=O)C2=O)cc1,·,–,·,·,·
O=c1cc(-c2ccc([N+](=O)[O-])cc2)nc2cc(-c3ccc(Cl)cc3)[nH]n12,–,?,–,–,–
CSc1cccc(NC(=O)/C=C/c2ccco2)c1,?,19µM,?,–,–
CCCC/C=C/C(NC(=O)c1ccc(C(F)(F)F)cc1)c1ccccc1 (centres undefined),·,·,·,·,–
COc1ccc(Cc2nc3ccc(C(=O)NCC4COCCO4)cc3o2)cc1 (centres undefined),–,–,–,–,·
Cc1cc(NC(=O)CN2CCC(C)CC2)nc2c1c(=O)oc1ccccc12,·,–,·,·,–
N#Cc1ccc(S(=O)(=O)NC2CC2)cc1,–,–,–,–,·
CCOc1c(Cl)cc(C(=O)Nc2cccc(C(=O)O)c2)cc1Cl,0.71µM,3µM,?,0.56µM,·
O=C(Nc1cccc(Cl)c1)c1cc(N=Nc2ccc([N+](=O)[O-])cc2Cl)ccc1O,–,12µM,–,–,·
CSC(=CC(=O)c1ccccc1)SC,–,?,–,–,–
O=c1c2c3c(sc2nc(NCCO)n1CCc1ccccc1)CCCCC3,–,?,–,–,–
O=C(/C=C/c1ccco1)Nc1cccc2cccnc12,–,15µM,?,–,?
Cc1cc(C)nc(Nc2ccc(C(=O)O)cc2)n1,1.8µM,15µM,?,3.5µM,11µM
Cc1cc(C(=O)Nc2nnc(C(F)(F)F)s2)cs1,?,12µM,–,?,·
CC(C)CCNC(=O)CCSCCC(=O)NCCC(C)C,–,–,–,–,–
COc1cc(C(=O)NCC2CCCO2)ccc1OCc1ccc(Cl)cc1Cl (centres undefined),–,–,–,–,·
SMILES,Rab9 prom act,FLuc counter,ELG1 genotoxic,NPC1 prom act,SMN2 splice up
C=C[C@H](C)[C@](C)(O)c1ccccc1,·,·,·,·,–
COc1ccc(C2CC(c3c(O)cc(C)oc3=O)=NCCS2)c(OC)c1 (centres undefined),–,10.7µM,10.3µM,?,?
CC1CCN(CCCNC(=O)COc2cc(=O)n(C)c3ccccc23)CC1,–,–,–,–,–
CCC(=O)Nc1cccc(-c2nc3ccccc3o2)c1,–,?,–,–,–
COC(=O)c1ccc(-c2cc3onc(-c4ccccc4)c3c(=O)n2C)cc1,–,4.3µM,?,?,·
C/C(=N\NC(=O)c1cccs1)c1cccnc1,–,?,–,–,–
CCOC(=O)C1CCCN(C(=O)c2cc(Nc3ccc(OC)cc3OC)nc3ccccc23)C1 (centres undefined),–,9.5µM,–,–,–
CCOc1ccc(CNC(=O)c2ccc(Sc3ccc(C)cc3)c(NC(C)=O)c2)cc1OC,–,–,–,–,·
c1ccc(-n2cnc3cc(NCc4ccco4)ccc32)cc1,?,9.53µM,?,?,12.6µM
Cc1cc(-n2cccn2)ccc1CN1CCN(CC(C)C)C(CCO)C1 (centres undefined),–,–,–,–,·
O=C(O)c1cccc(NC(=S)NC(=O)c2ccc(-c3ccccc3)cc2)c1,?,1.1µM,?,0.35µM,3.2µM
O=C(Nc1ccc2c(c1)OCO2)c1cc(-c2ccncc2)nc2ccccc12,–,?,–,–,–
CCN(CC)C(=O)COc1c(-c2ccco2)oc2ccccc2c1=O,–,–,–,–,·
CNc1nc2sc3c(c2c(=O)n1C)CC(C)(C)SC3,–,?,–,–,–
COc1ccc(NC(=O)N2CCCc3ccccc32)c(OC)c1,–,–,–,–,·
O=C(/C=C/c1ccnc2ccccc12)c1cccs1,0.32µM,0.067µM,?,0.56µM,7.1µM
CSc1ccccc1-c1nnc(-c2ccc(C)cc2)o1,?,1.5µM,?,?,10µM
COc1ccc(C(CC(=O)c2ccc(O)cc2)S(=O)(=O)c2ccc(C)cc2)cc1 (centres undefined),–,9.53µM,?,?,–
O=C(NNC(=O)c1ccccc1OCc1ccc(F)cc1)c1ccccc1O,–,27µM,–,–,·
O=C(c1cc(-c2cccs2)on1)N1CCCc2ccccc21,–,17µM,?,–,–
CN(C)c1ccc(N/C=C/C(=O)c2ccccc2)cc1,3.2µM,0.27µM,0.73µM,2.8µM,3.2µM
O=C(O)CCC(=O)c1ccc2c(c1)OCCO2,–,–,–,–,–
COC(=O)c1ccc(/C=C/C(=O)c2cccc(OC)c2)cc1,?,9.53µM,?,?,–
COc1ccccc1C(=O)Nc1ccc(S(=O)(=O)N2CCC(C)CC2)cc1,–,–,–,–,·
O=c1cc(-c2cccs2)oc2ccc(Cl)cc12,3.2µM,4.8µM,?,3.2µM,·
SMILES,Rab9 prom act,FLuc counter,ELG1 genotoxic,NPC1 prom act,SMN2 splice up
CN(C)c1cccc(C(=O)Nc2cccc(S(=O)(=O)NC3=NCCC3)c2)c1,2.24µM,21.3µM,?,2.82µM,·
COc1ccc(Nc2ncnc3c2nc2n3CCCC2)cc1Cl,·,19µM,·,·,·
CCS(=O)(=O)N1Cc2ccccc2CC1C(=O)Nc1cccc(OC)c1 (centres undefined),–,?,–,–,·
C=CCSC1=N/C(=C\c2ccc(C(=O)O)cc2)C(=O)S1,–,10.7µM,–,–,–
CN(C)c1ccc(/C=N/NC(=O)c2ccccc2O)o1,–,21.3µM,–,–,–
COc1cc(NC(=O)CSc2ncnc3scc(-c4ccccc4)c23)c(C(=O)O)cc1OC,–,15.1µM,–,–,–
CC(=O)Nc1ccc(NC(=O)C(c2ccccc2)c2ccccc2)cc1,–,–,?,–,·
CC1=NN(c2ccccc2)C(=O)C1N=Nc1cccc(O)c1 (centres undefined),–,8.49µM,?,?,·
O=C(O)c1cc(-c2ccc(-c3ccc(-c4cc(C(=O)O)c5cc(Cl)ccc5n4)cc3)cc2)nc2ccc(Cl)cc12,·,·,·,·,–[9.22 µM]
COc1ccc(/C=C/C(=O)NC(=S)Nc2ccccc2)cc1OC,–,–,?,–,·
Cc1ccc(SCC(=O)Nc2ccc3oc(-c4cccc(Cl)c4)nc3c2)cc1,·,–,·,·,·
COc1ccc(N(C(C)C(=O)N/N=C/c2cc(Br)c(C)o2)S(C)(=O)=O)cc1 (centres undefined),–,–,–,–,–
O=C(N/N=C/C=C\c1ccccc1[N+](=O)[O-])c1cc(-c2ccccc2)nc2ccccc12,–,12µM,–,–,–
CC1Sc2ccc(C(=O)O)cc2NC1=O (centres undefined),–,–,–,–,–

# Compound activity from PubChem BioAssay.
